Source: PubChem BioAssay (Buhrlage Lab, Dana-Farber Cancer Institute and Novartis Institutes for BioMedical Research (Cambridge, Mass))
USP10 block: inhibitors of human USP10 deubiquitinase. AID 1645856. purified USP10, Ub-rhodamine fluorescence, 60 min. actives 1.1% (n = 47,000). inhibition, % at 20 µM. Q14694
USP30 inh: human USP30 deubiquitinase inhibition; actives 5.3% (n = 47,000); inhibition, % at 25 µM; Q70CQ3; purified USP30, Ub-rhodamine cleavage fluorescence
USP8 block: human USP8 deubiquitinase inhibition. P40818. purified USP8, Ub-rhodamine cleavage fluorescence, 30 min. inhibition, % at 20 µM. actives 4.2% (n = 47,000)
USP17 inh: human USP17-like deubiquitinase inhibition. A8MUK1. purified USP17, Ub-rhodamine cleavage fluorescence, 3 h. inhibition, % at 50 µM. actives 6.5% (n = 47,000)
USP28 inh: blocks human USP28 ubiquitin-rhodamine cleavage; Q96RU2; purified USP28, Ub-rhodamine cleavage fluorescence, 30 min; inhibition, % at 25 µM; actives 3% (n = 47,000)
USP7 inh: human USP7 deubiquitinase inhibition. Q93009. purified USP7, Ub-rhodamine cleavage fluorescence. inhibition, % at 20 µM. actives 0.3% (n = 47,000)
* = called active by the depositor; i = inactive; / = no result given. Compounds with a hit are over-represented: about 13% of the library has one in this group of screens. Cut-off read from the data, not from the text of the source: active = inhibition above about 30%; inactive = the rest.

SMILES | USP10 block | USP30 inh | USP8 block | USP17 inh | USP28 inh | USP7 inh
O=C(Nc1ccccc1)C1CCc2nc(N3CCCCC3)ncc2C1 (centres undefined) | -4.7 | -41.0 | -26.0 | -17.7 | -14.6 | -95.6
COc1ccc2c(c1)[nH]c1c(=O)n(Cc3ccccc3)cnc12 | 20.9 | 72.8* | 11.8 | 71.1* | 0.0 | 6.8
N#Cc1ccccc1Cn1c(=O)n(CCCCC(=O)NCc2ccco2)c(=O)c2ccccc21 | 6.1 | -16.3 | 6.0 | 51.2* | 1.9 | -8.2
COc1ccc2[nH]c3c(c2c1)CCN1C(=O)N(c2ccccc2C(=O)NCCc2ccccc2)C(=O)[C@]31C | 0.6 | -21.1 | -61.3 | 10.9 | -11.9 | -0.1
Cc1cc(C)n(CC(=O)NCc2cccc(Cl)c2)c1-c1nc(C2CC2)no1 | 0.0 | 0.2 | 16.9 | 18.8 | 12.2 | -91.9
Cc1ccc(C(=O)N2CCN(C(=O)c3cc4ccccc4[nH]3)CC2)cc1 | 1.8 | 26.2 | 14.8 | 37.3* | 15.3 | -11.8
COC(=O)c1ccc2c(c1)C(=O)c1ccccc1CO2 | 2.9 | 23.8 | 7.0 | 25.6 | 31.7* | 1.7
CCOC(=O)c1c(C)oc2nc(CSc3ccccc3)[nH]c(=O)c12 | -1.5 | -4.1 | -6.8 | 12.3 | 61.5* | -1.7
O=C1C[C@@H]2O[C@H](CNC(=O)[C@@H]3CN(CCN3C(=O)C3CCOCC3)C(=O)[C@@H]3C[C@@H](CN3Cc3ccc(F)c(F)c3)N1)[C@@H](O)[C@H]2O | -7.9 | i | -115.2 | -173.8 | -237.3 | -63.9
COc1cc2c(cc1OC)C(c1cccs1)N(CC(=O)Nc1cc(C)on1)CC2 (centres undefined) | -4.4 | -20.1 | 4.5 | -1.1 | 1.4 | -2.1
O=C(COc1ccc(Cl)cc1Cl)NCCCc1ccccc1 | 10.8 | 32.4* | -136.7 | 4.6 | 15.6 | -51.3
COc1ccc(OC)c(C2C=C(C(=O)O)NC(=O)N2)c1 (centres undefined) | -0.2 | -0.1 | 6.9 | 2.8 | -3.7 | 0.0
Cn1c(=O)c2c(nc(CN3CCN(CCO)CC3)n2CCCc2ccccc2)n(C)c1=O | -0.1 | 0.1 | -15.4 | -13.9 | -16.0 | -2.7
CC(=O)c1cccc(NC(=O)c2sc3nc(-c4cccc([N+](=O)[O-])c4)cn3c2C)c1 | 13.9 | 18.7 | 57.8* | 21.2 | 14.0 | 0.8
CCOc1ccc2nc(SC3CCOC3=O)sc2c1 (centres undefined) | 0.4 | -27.3 | 2.4 | -20.9 | 9.9 | -8.5
CCc1nc(N)n(CC(=O)N2CCCc3ccccc32)c(=O)c1C | 0.4 | 53.7* | 21.6 | 75.6* | 17.8 | 2.0
Cc1ccc(-c2cc(N3CCN(S(C)(=O)=O)CC3)ncn2)cc1 | 0.3 | 47.0* | 2.0 | 47.3* | 19.3 | 4.9
CCC(=O)N1CCCc2ccc(NC(=O)c3cccc(OC)c3)cc21 | -3.0 | -6.1 | -11.2 | -6.0 | 37.3* | -1.7
Cc1cccc(C(=O)N2CCc3cc(-c4nc(NC(=O)CN5CCCC5)sc4C)ccc32)c1 | 3.1 | -15.3 | 9.4 | 45.1* | 10.7 | -7.0
COC(=O)c1cc(O)cc(OC)c1C(=O)c1c(O)c(Cl)c(C)c(Cl)c1O | 1.6 | 10.3 | 4.3 | 17.9 | 14.9 | 2.6
CC(C)=CCC[C@](C)(O)[C@H]1CC[C@]2(C)[C@@H]1CC[C@@H]1[C@@]3(C)CC[C@H](O)C(C)(C)[C@@H]3CC[C@]12C | 16.9 | 4.6 | 9.0 | 22.5 | 3.2 | 10.0
COc1ccc(CCNC(=O)CSc2cn(CCNC(=O)c3ccc(F)cc3)c3ccccc23)cc1OC | 0.1 | 67.7* | -16.1 | 49.5* | 8.1 | -0.7
COC(=O)C(Cc1ccccc1)NC(=O)CSc1nc2ccccc2[nH]1 (centres undefined) | 0.3 | 2.1 | -22.2 | -28.4 | -10.0 | -5.5
Cc1cc(C(=O)N2CCC(C(=O)Nc3ccc4c(c3)OCO4)CC2)c2ccccc2n1 | -0.3 | -20.7 | 6.1 | 10.3 | -13.0 | -3.2
CCCc1nc(C2CN(C(=O)c3cc(C)oc3C)CCO2)n[nH]1 (centres undefined) | -2.3 | 0.7 | -3.3 | 2.8 | -9.8 | -0.9
SMILES | USP10 block | USP30 inh | USP8 block | USP17 inh | USP28 inh | USP7 inh
O=C(Nc1cccc(-c2nc3cnccc3o2)c1)c1cccc(F)c1 | -4.1 | / | -10.4 | 76.4* | / | -1.9
COc1cccc(CNC(=O)c2ccc(Cc3c(C)noc3C)o2)c1OC | 0.9 | 8.8 | -4.0 | -2.6 | 3.0 | -3.5
CCC(C)n1c(-c2ccccc2F)nc2nc3ccccc3nc21 (centres undefined) | 4.4 | 35.4* | 0.0 | 9.7 | 36.8* | -16.8
O=C(c1ccnnc1)N1CCOCC2(CCC(Cn3cccn3)O2)C1 (centres undefined) | -5.0 | -28.5 | -41.5 | -18.0 | -12.0 | 1.8
COc1ccc(S(=O)(=O)N2CCN3C(=O)N(Cc4ccccn4)C(=O)C3(C)CC2)cc1 (centres undefined) | -3.9 | 11.2 | 4.4 | 1.8 | 0.0 | 4.4
COc1ccc(Cl)cc1C(=O)Nc1ccc2c(c1)N(C(=O)c1ccco1)CCC2 | 11.1 | 9.0 | 6.6 | 0.0 | 9.8 | -1.6
CCn1c(=O)c2ccccc2n(Cc2nc(-c3ccccc3)no2)c1=O | 4.2 | 5.2 | 0.2 | 7.7 | 5.5 | 0.3
O=C(NC1CCCC1)c1cn(Cc2ccccc2)nc1-c1cccnc1 | 0.1 | 37.9* | 4.1 | 7.8 | 11.5 | 4.6
COc1cccc(NC(=O)C(C)n2cnc3nc(N4CCCCC4)ncc3c2=O)c1 (centres undefined) | -0.1 | 4.9 | 17.3 | 2.4 | -0.6 | 0.7
COc1ccc2c(c1)CCc1c(C(=O)NCc3cccnc3)noc1-2 | -4.6 | 52.9* | 28.3 | 47.0* | 18.2 | -4.4
O=C(N[C@@H]1C[C@@H](Oc2cccc(F)c2)[C@H](O)[C@H]1O)c1ccccc1F | 0.0 | 8.5 | 4.3 | 8.8 | 0.7 | 1.0
CCOc1ccc2[nH]c3c(=O)n(CCc4ccc(OC)cc4)cnc3c2c1 | 26.8 | 13.2 | 5.2 | 66.8* | 15.4 | 11.1
CN1[C@@H](CCC(=O)N2CCN(c3ccccn3)CC2)CNC(=O)[C@@H]2[C@H]1CCN2Cc1ccc(O)cc1 | -1.7 | 46.1* | 72.7* | -25.3 | 56.4* | -13.6
Cc1ccccc1CNC(=O)c1cccc(N2C(=O)CCS2(=O)=O)c1 | -2.9 | 1.5 | 7.8 | 1.9 | 0.1 | 2.1
COC(C)(C)C(=O)N1CCOC(c2cccc(-c3cnc(N)nc3)n2)C1 (centres undefined) | -1.3 | 3.3 | 1.7 | 0.0 | 4.1 | 5.5
Cc1cccc(CNC(=O)CC2c3ncccc3C(=O)N2c2ccccc2)c1 (centres undefined) | -7.4 | -24.7 | 10.9 | -15.5 | -4.0 | -2.1
Cc1ccc(NC(=O)c2oc3ccccc3c2CSc2ncn[nH]2)nc1 | -4.2 | -31.1 | 13.3 | -2.0 | -5.0 | 4.7
CC(=O)Nc1ccc(C(=O)OCc2cc(=O)n3c4c(sc3n2)CCCC4)cc1 | 0.8 | 22.2 | -1.2 | 37.1* | 23.7 | -0.2
CC(=O)NC[C@H]1C[C@]2(C)[C@@H](CCCC[C@]2(C)O)N1C(=O)c1ncccn1 | 0.3 | -5.1 | -9.3 | -2.7 | -11.0 | 2.4
COc1cc(C(=O)NCc2ccc(-c3nc4cnccc4o3)cc2)cc(OC)c1OC | 0.5 | 2.2 | 17.8 | 11.4 | 6.3 | 3.6
O=C(Cn1c(=O)n(CC(=O)NC2CCCC2)c(=O)c2ccccc21)Nc1ccc(Br)cc1 | 4.6 | 41.3* | 8.7 | 37.8* | 24.0 | 8.4
Cc1ccnc(NC(=O)c2ccn(COc3ccc(F)cc3)n2)c1 | 0.4 | 40.0* | 9.9 | 10.4 | 13.5 | 4.0
N#Cc1ccccc1COC(=O)c1ccc2ccccc2n1 | -1.0 | 10.4 | -31.3 | -10.6 | 62.2* | -1.7
